Most compounds without a hit are left out; they make up all but 32% or so of the library.
CYP2C19 activ – cytochrome P450 2C19 (human) activation; activation factor at 5 µM; recombinant CYP2C19, luciferin-H EGE luminescence; hits give high values; 0 = fully inhibited enzyme, 1 = untreated enzyme; 96,000 tested, under 10 active; AID 1025; P33261;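 active = activation factor of at least 2 at 5 µM in the primary screen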
CYP2C19 inh – inhibitors of human CYP2C19 | hit rate 21% among 96,000 | CYP2C19 Supersomes, luciferin-H EGE luminescence, 30 min | AID 778 | inhibition, % at 5 µM | P33261;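 active = CYP2C19 inhibition above a set limit at 5 µM in the primary screen, cut at about 50% in these data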
CYP2C9 inhib – human CYP2C9 inhibition; P11712; CYP2C9 Supersomes, luciferin-H conversion, luminescence; inhibition, % at 5 µM; hit rate 20% among 96,000;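 active = blocking of liver enzyme CYP2C9 beyond about 50% at 5 µM, limit read from the data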
Target sequence (P11712 whole entry, looked up): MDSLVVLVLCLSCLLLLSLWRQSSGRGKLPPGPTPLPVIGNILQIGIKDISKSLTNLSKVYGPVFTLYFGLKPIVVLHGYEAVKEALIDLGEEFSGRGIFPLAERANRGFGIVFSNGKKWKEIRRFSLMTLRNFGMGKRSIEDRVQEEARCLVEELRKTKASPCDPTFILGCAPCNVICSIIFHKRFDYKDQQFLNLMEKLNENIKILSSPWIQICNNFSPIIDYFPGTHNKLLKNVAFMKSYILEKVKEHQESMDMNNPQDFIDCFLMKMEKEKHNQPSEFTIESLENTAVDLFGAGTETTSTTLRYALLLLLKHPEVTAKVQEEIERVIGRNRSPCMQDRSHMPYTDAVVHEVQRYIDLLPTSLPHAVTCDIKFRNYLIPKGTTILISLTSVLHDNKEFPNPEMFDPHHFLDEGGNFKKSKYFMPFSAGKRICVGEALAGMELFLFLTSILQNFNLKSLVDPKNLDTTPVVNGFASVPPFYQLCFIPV
PostGolgi ctrl – growth of the yeast control strain, post-Golgi counter-screen | inhibition, % at 10 µM | hit rate 5% among 98,000 | efflux-deficient yeast background strain, growth absorbance A615, 16 h
CYP2C9 act – increases human cytochrome P450 2C9 activity; P11712; recombinant CYP2C9, luciferin-H conversion, luminescence; hits give high values; factor 1 = untreated enzyme, 0 = blocked; activation factor at 5 µM; hit rate 1.4% among 96,000; AID 1024;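 active = activation factor of 2 or more for CYP2C9 at a 5 µM dose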
PostGolgi yeast – growth inhibition of a yeast mutant, post-Golgi transport screen; post-Golgi transport phenotypic cell assay; inhibition, % at 10 µM; hit rate 0.9% among 98,000; AID 739;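 also: yeast cells grown in 1536-well plates; yeast grown about 18 h at 30C before absorbance read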
Hits are given with their value. Rule as the data show it, unless noted: active = inhibition above about 30%; inactive = the rest.

For COCCNC(=O)c1ccccc1NC(=O)c1ccccc1N(C)S(=O)(=O)c1ccccc1 the results were CYP2C19 activ inactive, CYP2C19 inh 99.7, CYP2C9 inhib 93.3, PostGolgi ctrl inactive, CYP2C9 act inactive and PostGolgi yeast inactive.
COc1ccc(OC)c(C(=O)C2COC(=O)C2)c1 (stereo not given) was read as CYP2C19 activ inactive, CYP2C19 inh inactive, CYP2C9 inhib inactive, PostGolgi ctrl inactive, CYP2C9 act inactive and PostGolgi yeast inactive.
Screening COc1ccc(N2CCN(C(=O)COc3ccc(Cl)cc3Cl)CC2)cc1 returned CYP2C19 activ inactive, CYP2C19 inh inactive, CYP2C9 inhib inactive, PostGolgi ctrl inactive, CYP2C9 act inactive and PostGolgi yeast inactive.
For Cc1ccc(NC(=O)c2cc(-c3ccc(C)o3)nc3ccccc23)cc1 the results were CYP2C19 activ inactive, CYP2C19 inh inactive, CYP2C9 inhib inactive, PostGolgi ctrl inactive, CYP2C9 act inactive and PostGolgi yeast inactive.
For CCC(C)N(C(=O)CSc1nc(-c2ccccc2)cs1)C1CCS(=O)(=O)C1 (stereo not given) the results were CYP2C19 activ inactive, CYP2C19 inh inactive, CYP2C9 inhib inactive, PostGolgi ctrl inactive, CYP2C9 act 2.5 and PostGolgi yeast inactive.
For CCOc1ccc(NC(=O)N(C2CCCCC2)C(C)c2cccnc2)cc1 (stereo not given) the results were CYP2C19 activ inactive, CYP2C19 inh inactive, CYP2C9 inhib inactive, PostGolgi ctrl inactive, CYP2C9 act inactive and PostGolgi yeast 63.4.
Screening C=CCSc1nc2c(c(=O)n(C)c(=O)n2C)n1CC returned CYP2C19 activ inactive, CYP2C19 inh inactive, CYP2C9 inhib inactive, PostGolgi ctrl inactive, CYP2C9 act inactive and PostGolgi yeast inactive.
Cc1nn(Cc2ccc(F)cc2)c(C)c1NC(=O)c1noc2c1CCCCC2 was read as CYP2C19 activ inactive, CYP2C19 inh 55.7, CYP2C9 inhib 76.8, PostGolgi ctrl inactive, CYP2C9 act inactive and PostGolgi yeast inactive.
For CC(C)c1nnc(SCC(=O)NCc2ccco2)n1C the results were CYP2C19 activ inactive, CYP2C19 inh inactive, CYP2C9 inhib inactive, PostGolgi ctrl inactive, CYP2C9 act inactive and PostGolgi yeast inactive.
For COC(=O)c1c(-c2ccccc2)csc1N the results were CYP2C19 activ inactive, CYP2C19 inh inactive, CYP2C9 inhib inactive, PostGolgi ctrl inactive, CYP2C9 act inactive and PostGolgi yeast inactive.
For Cn1c(Cn2nnc3ccccc32)nnc1SCC(=O)N1c2ccccc2CCc2ccccc21 the results were CYP2C19 activ inactive, CYP2C19 inh inactive, CYP2C9 inhib 63.5, PostGolgi ctrl inactive, CYP2C9 act inactive and PostGolgi yeast inactive.
Screening Cn1cnc2cc(NS(=O)(=O)c3ccc(Br)cc3)ccc21 returned CYP2C19 activ inactive, CYP2C19 inh 93, CYP2C9 inhib 69, PostGolgi ctrl inactive, CYP2C9 act inactive and PostGolgi yeast inactive.
For COc1ccc(C2(O)CCN(C(=O)Cc3cccnc3)CC2)cc1 the results were CYP2C19 activ inactive, CYP2C19 inh 58, CYP2C9 inhib inactive, PostGolgi ctrl inactive, CYP2C9 act inactive and PostGolgi yeast inactive.
Screening COc1cc(NS(=O)(=O)c2ccc(C)cc2)ccc1-n1cnnn1 returned CYP2C19 activ inactive, CYP2C19 inh inactive, CYP2C9 inhib 72.2, PostGolgi ctrl inactive, CYP2C9 act inactive and PostGolgi yeast inactive.
For NC(=O)CSc1nnc(C2CC2)n1-c1ccccc1 the results were CYP2C19 activ inactive, CYP2C19 inh inactive, CYP2C9 inhib inactive, PostGolgi ctrl inactive, CYP2C9 act inactive and PostGolgi yeast inactive.
`CS(=O)(=O)c1ccc2nc(NC(=O)CCC(=O)c3cccs3)sc2c1` gave CYP2C19 activ inactive, CYP2C19 inh inactive, CYP2C9 inhib inactive, PostGolgi ctrl inactive, CYP2C9 act inactive and PostGolgi yeast inactive.
Screening COc1nnc(-c2ccc(N3CCCCC3)c(NC(C)=O)c2)c2ccccc12 returned CYP2C19 activ inactive, CYP2C19 inh 53.6, CYP2C9 inhib 65.6, PostGolgi ctrl inactive, CYP2C9 act inactive and PostGolgi yeast inactive.
`O=C(c1ccc2c(c1)OCO2)N1CCN=C1SCc1cccnc1` gave CYP2C19 activ inactive, CYP2C19 inh 75.6, CYP2C9 inhib 67.4, PostGolgi ctrl inactive, CYP2C9 act inactive and PostGolgi yeast inactive.
CCC(C)[C@H](NC(=O)NC1CC1)C(=O)O (stereo not given in full) was read as CYP2C19 activ inactive, CYP2C19 inh inactive, CYP2C9 inhib inactive, PostGolgi ctrl inactive, CYP2C9 act inactive and PostGolgi yeast inactive.
